Screens deposited in PubChem BioAssay by several laboratories.
Mtb FBA inh = inhibits M. tuberculosis FBA enzyme | purified M. tuberculosis FBA, fluorescence read-out | inhibition, % at 1 µM | 2.3% of 360,000 active | AID 588726; in the data active means inhibition above about 27%;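 further: 0% = vehicle and 100% = reference inhibitor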
RecA intein inh = inhibitors of M. tuberculosis RecA intein splicing; P9WHJ3; inhibition, % (concentration not given with the values); 0.75% of 290,000 active; cell-free RecA intein splicing, fluorescence; in the data active means inhibition above about 30%;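 further: 0% = vehicle wells and 100% = reference inhibitor control wells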
Rv3671c inh = inhibitors of M. tuberculosis serine protease Rv3671c; inhibition, % at 5.96 µM; 0.048% of 320,000 active; in the data active means inhibition above about 38%;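 further: extracellular domain of Rv3671c used as enzyme; 0% = enzyme with DMSO and 100% = no enzyme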
UGM FP inh = blocks M. tuberculosis UGM enzyme | AID 504406 | 0.06% of 320,000 active | purified UGM, fluorescence polarization probe displacement | inhibition, % at 10 µM; in the data active means inhibition above about 10%, passing the limit was not always enough
Target sequence (P9WIQ1 whole entry, looked up): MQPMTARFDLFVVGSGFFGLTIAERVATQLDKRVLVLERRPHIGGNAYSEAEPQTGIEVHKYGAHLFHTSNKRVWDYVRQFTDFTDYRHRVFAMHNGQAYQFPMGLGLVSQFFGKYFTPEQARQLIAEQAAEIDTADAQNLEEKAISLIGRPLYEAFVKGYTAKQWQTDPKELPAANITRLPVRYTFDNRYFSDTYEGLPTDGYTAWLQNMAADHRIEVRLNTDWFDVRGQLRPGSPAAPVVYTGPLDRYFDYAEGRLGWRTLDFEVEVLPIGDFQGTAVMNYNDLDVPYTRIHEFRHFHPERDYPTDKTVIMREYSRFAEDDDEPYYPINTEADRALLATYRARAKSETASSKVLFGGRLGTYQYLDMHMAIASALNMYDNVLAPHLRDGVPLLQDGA
GDH-TPI counter = inhibits GDH-TPI coupling enzymes, artifact for Mtb FBA screen; AID 588335; GDH-TPI coupled enzyme counterscreen, NADH absorbance; 1.2% of 360,000 active; inhibition, % at 4.8 µM; in the data active means inhibition above about 30%;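 further: 0% = DMSO wells and 100% = wells lacking the enzyme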
Vc quorum ag = induces V. cholerae light production without autoinducers | activation, % at 18.7 µM | V. cholerae BH1578 lux reporter, luminescence, 6 h | 0.16% of 350,000 active; in the data active means activation mostly above about 9.7%, no sharp cut-off
* marks the source's active call; other numbers are inactive results; i = inactive; u = inconclusive; x = no result given; + = active, no number. Shown are actives, neighbours in structure and some others; about 4.1% of the full set was active somewhere.

SMILES	Mtb FBA inh	RecA intein inh	Rv3671c inh	UGM FP inh	GDH-TPI counter	Vc quorum ag
O=C(COC(=O)Cc1n[nH]c(=O)c2ccccc12)NNC(=O)c1ccc(Cl)cc1	0	x	-1	-1	2	i
CCC(C(=O)NC1CCCCC1)N(Cc1cccs1)C(=O)CCC(=O)Nc1cc(C)on1 (configuration not stated)	2	x	-10	3	-10	5
CS(=O)(=O)c1ccc2nc(NC(=O)c3cccc([N+](=O)[O-])c3)sc2c1	-2	-1	-4	-1	39*	-1
Cc1noc(C)c1C(=O)Nc1cc(S(=O)(=O)N2CCCCC2)ccc1N(C)C	0	x	x	x	-8	-12
Cc1ccsc1C(=O)N1CCN(S(=O)(=O)c2cccc(F)c2)CC1	2	1	4	0	-10	-14
O=C(NC(c1ccc(-c2ccccc2)cc1)c1cnccn1)C1CCN(Cc2cccc(C(F)(F)F)c2)CC1 (configuration not stated)	-1	x	x	x	4	-1
C/C(=N\NC(=O)c1cc2ccccc2cc1O)c1cc2ccccc2o1	-3	-3	18	2	60*	-1
COc1ccc(C(=O)Oc2ccc(C(=S)N3CCOCC3)cc2)cc1	3	-2	4	-3	-1	2
O=C1NCC2=C1C(c1ccccc1)Nc1ccccc1N2 (configuration not stated)	6	u	-3	1	32*	8
CCCCn1nc2cc(C(=O)NCc3ccc(OC(F)(F)F)cc3)ccc2c1OC	29*	1	-10	-1	5	i
Cc1cc(C(=O)N/N=C/c2c[nH]c3ccccc23)c(C)o1	-3	0	-1	0	8	i
CCc1nc2ccc(C(=O)NC3CCN(Cc4ccccc4)CC3)cn2c1N(CC)Cc1cccc(Br)c1	-2	x	x	x	9	-1
CCCCn1c(NC(=O)CC)c(C#N)c2nc3ccccc3nc21	6	1	0	-1	4	i
O=C1/C(=C/c2ccncc2)SC(=S)N1Nc1ccccc1	-2	9	2	5	21	0
C/C(=N\Nc1ccc(Cl)c(C(=O)O)c1)c1cc2ccccc2o1	-1	x	-4	0	31*	i
COC(=O)c1ccc(Nc2cc(C)nc3ccccc23)cc1	6	1	9	-4	42*	-2
CCOC(=O)CCCCCC(=O)Nc1ccc2c(c1)C(=O)N([C@H](C)CO)C[C@@H](C)[C@H](CN(C)S(=O)(=O)c1cn(C)cn1)O2	2	x	12	-1	1	i
CSc1ccc(/C=N/NC(=O)c2cccc(O)c2)cc1	2	0	-9	-1	49*	1
COc1ccc(OCCCC(=O)OCC(=O)Nc2nnc(-c3ccccc3)o2)cc1	2	x	4	1	2	i
CCNC(=O)c1ccc(NS(=O)(=O)c2ccc3[nH]c(=O)[nH]c3c2)cc1	3	1	0	-2	-4	4
COc1cc(C(=O)Nc2ccccn2)cc(OC)c1OC	4	2	-2	0	-2	0
CC(C)C1C(C#N)=C(N)Oc2n[nH]c(-c3cccs3)c21 (configuration not stated)	1	15	-8	-1	-1	0
COc1ccc(C(=O)N/N=C/c2ccc3cccc(O)c3n2)cc1	-1	-1	-12	2	33*	0
O=S1(=O)[C@H]2C[C@@H]3C=C[C@@]2(CN1Cc1cccc(F)c1)O3	0	-1	8	0	13	i
CCOC(=O)Cc1c(C)c2c(O)cc(O)cc2oc1=O	121*	-135	-1	1	19	-2
SMILES	Mtb FBA inh	RecA intein inh	Rv3671c inh	UGM FP inh	GDH-TPI counter	Vc quorum ag
O=C(N/C(=C/C=C/c1ccccc1)C(=O)N1CCOCC1)c1ccccc1Cl	3	0	7	-5	22	2
Cc1ccc(S(=O)(=O)c2nc(-c3ccccc3Cl)oc2N2CCN(C)CC2)cc1	5	x	2	0	11	i
O=C1C(=O)N(CCO)C(c2ccc(Br)cc2)/C1=C(\O)c1ccccc1 (configuration not stated)	2	-4	-3	1	33*	i
Cc1c2c(n3c(nc4ccccc43)c1C#N)N(CCN1CCOCC1)CC2	+	-205	-1	2	10	-1
N#Cc1nc(-c2cccc3ccccc23)oc1NCCN1CCOCC1	122*	-5	3	-1	33*	0
COc1ccc(/C=N/NC(=O)c2nc(-c3ccccc3)n(-c3ccccc3)n2)cc1	1	5	-8	3	33*	0
Cc1cccn2c(=O)c3cc(C(=O)NCCN4CCOCC4)n(C)c3nc12	121*	-41	7	-2	9	5
CN(C)S(=O)(=O)c1cccc(CNCC2COc3ccccc3O2)c1 (configuration not stated)	-2	-1	0	0	-8	i
COc1ccc(CNCC(O)COc2ccc(C(C)(C)c3ccccc3)cc2)cc1 (configuration not stated)	2	1	-2	0	0	i
COc1ccc(OC)c(/C=C2\Oc3cc(OCC(=O)N4CC(O)C[C@H]4C(=O)O)ccc3C2=O)c1 (some centres not stated)	-6	-5	-4	-2	40*	-1
Cc1c(C)c2c(OCC(=O)N[C@@H](C)C(=O)O)cc3c(c2oc1=O)CCC(C)(C)O3	+	-1	-7	-2	6	1
COc1ccc2nc(-c3ccccc3)[nH]c2c1	150*	-2	-2	-2	6	0
Cc1cc(C)cc(Cn2c3ccc(NC(=S)NC4CCCCC4)cc3c(=O)n2C)c1	17	x	x	x	4	i
CCCCCCSc1ccc(-c2nc3ccc(C)cn3c2NC2CCCCC2)cc1	11	3	-11	1	8	i
Cc1cc(=O)c(C(=O)OC(C)C(=O)NC(N)=O)nn1-c1ccc(Cl)cc1 (configuration not stated)	-1	2	-13	0	-1	i
Cc1ccc(C)c(NC(=O)Cc2nc(CNCC(C)C)cs2)c1	0	x	10	-2	-5	0
Cc1ccc(-n2c(C)cc(C=C3C(=O)N(C)C(=O)N(C)C3=O)c2C)cc1	112*	x	x	x	12	0
O=C(NNC(=O)c1ccncc1)Nc1ccc(N=Nc2ccccc2)cc1	-2	x	x	x	37*	i
O=C(N/N=C/c1ccccn1)c1ccccc1	1	2	-3	-2	15	0
COC(=O)c1ccccc1-c1ccc(/C=N/NC(N)=O)o1	1	-3	4	0	32*	0
N#Cc1nc(Cc2ccccc2)oc1NCc1cccnc1	0	1	-1	2	0	i
CCOC(=O)c1sc(NC(=O)c2ccc(=O)[nH]c2)nc1C	4	x	-6	0	31*	-1
N#Cc1nc(-c2cccc(Cl)c2)oc1NCc1cccnc1	141*	2	-7	0	13	0
CCOC(=O)c1sc(NC(=O)c2ccco2)nc1-c1ccccc1	1	-1	15	1	35*	0
